The source made the active and inactive calls. The calls were made as follows: active = hit-call score of the fitted dose curve at least 0.9, where 1 is the maximum; inactive = score below 0.9.
How the values were obtained:
[1] = read-out: CFLAR gene, CFLAR (gene 8837); test: LTEA_HepaRG_CFLAR: Life Technologies and Expression Analysis (LTEA) Assay for CFLAR gene using HepaRG (AID 2283455); settings: mRNA level, 48 h; actives raise or lower the signal
How it was run: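 Differentiated HepaRG cells in serum-free induction medium were exposed 48 h in duplicate to eight half-log concentrations up to 100 uM in 0.5% DMSO; mRNA measured by TaqMan qRT-PCR, normalized to ACTB, GAPDH, POLR2A; bidirectional fitting versus DMSO.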

[2] = read-out: Forkhead box O1 (FOXO1), FOXO1 (gene 2308); test: LTEA_HepaRG_FOXO1: Life Technologies and Expression Analysis (LTEA) Assay for Forkhead box O1 (FOXO1) using HepaRG (AID 2283456); settings: mRNA level, 48 h; actives raise or lower the signal
How it was run: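 Differentiated HepaRG cells, in serum-free induction medium with 0.5% DMSO, exposed 48 h in duplicate to 8-point half-log series from 100 uM. FOXO1 mRNA measured by TaqMan qRT-PCR, normalized to ACTB, GAPDH, POLR2A; bidirectional fit versus DMSO.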

[3] = read-out: growth arrest and DNA damage 45 (GADD45A), GADD45A (gene 1647); test: LTEA_HepaRG_GADD45A: Life Technologies and Expression Analysis (LTEA) Assay for growth arrest and DNA damage 45 (GADD45A) using HepaRG (AID 2283458); settings: mRNA level, 48 h; actives raise or lower the signal
How it was run: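 Differentiated HepaRG cells exposed 48 h in serum-free induction medium to 8 concentrations, top 100 uM in half-log steps, 0.5% DMSO. GADD45A mRNA quantified by qRT-PCR, normalized to ACTB, GAPDH and POLR2A; bidirectional fit versus DMSO.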

[4] = read-out: Forkhead box O3 (FOXO3), FOXO3 (gene 2309); test: LTEA_HepaRG_FOXO3: Life Technologies and Expression Analysis (LTEA) Assay for Forkhead box O3 (FOXO3) using HepaRG (AID 2283459); settings: mRNA level, 48 h; actives raise or lower the signal
How it was run: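 Differentiated human HepaRG cells, 48 h post-plating, exposed in duplicate for 48 h in serum-free induction medium; 8-point half-log series from 100 uM in 0.5% DMSO. FOXO3 mRNA by TaqMan qRT-PCR, normalized to ACTB/GAPDH/POLR2A; bidirectional fit versus DMSO.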

[5] = read-out: ABC Transporter (ABCB1), ABCB1 (gene 5243); test: LTEA_HepaRG_ABCB1: Life Technologies and Expression Analysis (LTEA) Assay for ABC Transporter (ABCB1) using HepaRG (AID 2283460); settings: mRNA level, 48 h; actives raise or lower the signal
How it was run: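 HepaRG cells exposed in duplicate for 48 h in serum-free induction medium to eight half-log concentrations up to 100 uM in 0.5% DMSO. ABCB1 mRNA quantified by qRT-PCR, normalised to ACTB, GAPDH and POLR2A; fitted bidirectionally versus DMSO.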

[6] = read-out: growth arrest and DNA damage 45 (GADD45B), GADD45B (gene 4616); test: LTEA_HepaRG_GADD45B: Life Technologies and Expression Analysis (LTEA) Assay for growth arrest and DNA damage 45 (GADD45B) using HepaRG (AID 2283461); settings: mRNA level, 48 h; actives raise or lower the signal
How it was run: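 qRT-PCR read-out (Fluidigm TaqMan, housekeeping-normalized) of mRNA change in human HepaRG cells after 48 h chemical exposure; 8-point curve, top 100 uM, half-log steps, 0.5% DMSO vehicle; gain or loss fitted relative to DMSO baseline.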

[7] = read-out: ABC Transporter (ABCC3), ABCC3 (gene 8714); test: LTEA_HepaRG_ABCC3: Life Technologies and Expression Analysis (LTEA) Assay for ABC Transporter (ABCC3) using HepaRG (AID 2283462); settings: mRNA level, 48 h; actives raise or lower the signal
How it was run: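 qRT-PCR read-out of ABCC3 transcript, normalized to three housekeeping genes (ACTB, GAPDH, POLR2A), after 48 h chemical exposure of human HepaRG cells. Eight half-log concentrations, highest 100 uM, in 0.5% DMSO; gain or loss fitted relative to DMSO baseline.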

[8] = read-out: ABC Transporter (ABCB11), ABCB11 (gene 8647); test: LTEA_HepaRG_ABCB11: Life Technologies and Expression Analysis (LTEA) Assay for ABC Transporter (ABCB11) using HepaRG (AID 2283463); settings: mRNA level, 48 h; actives raise or lower the signal
How it was run: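 Differentiated human HepaRG cells in serum-free induction medium, dosed in duplicate for 48 h. Eight-point half-log series from 100 uM in 0.5% DMSO; ABCB11 mRNA by qRT-PCR, normalized to ACTB, GAPDH, POLR2A, fitted bidirectionally versus DMSO.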

[9] = read-out: ABC Transporter (ABCC2), ABCC2 (gene 1244); test: LTEA_HepaRG_ABCC2: Life Technologies and Expression Analysis (LTEA) Assay for ABC Transporter (ABCC2) using HepaRG (AID 2283464); settings: mRNA level, 48 h; actives raise or lower the signal
How it was run: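 qRT-PCR (TaqMan, Fluidigm array) read-out of ABCC2 mRNA, normalized to three housekeeping genes. Differentiated HepaRG cells were treated 48 h in serum-free induction medium with 8-point half-log series from 100 uM in 0.5% DMSO; curves fitted bidirectionally relative to DMSO.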

[10] = read-out: Broad substrate specificity ATP-binding cassette transporter ABCG2 (Homo sapiens) (UniProt Q9UNQ0); test: LTEA_HepaRG_ABCG2: Life Technologies and Expression Analysis (LTEA) Assay for ABC Transporter (ABCG2) using HepaRG (AID 2283465); settings: mRNA level, 48 h; actives raise or lower the signal
How it was run: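 Differentiated HepaRG cells were exposed for 48 h in serum-free induction medium to 8 half-log concentrations, top 100 uM, in 0.5% DMSO. ABCG2 mRNA was measured by qRT-PCR, normalized to ACTB, GAPDH and POLR2A, with bidirectional fitting versus DMSO.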

[11] = read-out: ATP-citrate lyase (ACLY), ACLY (gene 47); test: LTEA_HepaRG_ACLY: Life Technologies and Expression Analysis (LTEA) Assay for ATP-citrate lyase (ACLY) using HepaRG (AID 2283466); settings: mRNA level, 48 h; actives raise or lower the signal
How it was run: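 Differentiated HepaRG cells exposed 48 h in serum-free induction medium to eight half-log concentrations up to 100 uM in 0.5% DMSO, duplicates. Transcript measured by Fluidigm TaqMan qRT-PCR, normalized to ACTB, GAPDH, POLR2A; bidirectional fit versus DMSO.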

[12] = read-out: Peroxisomal acyl-coenzyme A oxidase 1 (ACOX1) gene, ACOX1 (gene 51); test: LTEA_HepaRG_ACOX1: Life Technologies and Expression Analysis (LTEA) Assay for Peroxisomal acyl-coenzyme A oxidase 1 (ACOX1) gene using HepaRG (AID 2283467); settings: mRNA level, 48 h; actives raise or lower the signal
How it was run: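 HepaRG cells, plated 48 h then switched to serum-free induction medium, were exposed in duplicate for 48 h to 8-point half-log concentrations up to 100 uM in 0.5% DMSO. ACOX1 mRNA was measured by qRT-PCR, normalized to ACTB/GAPDH/POLR2A, and fitted bidirectionally versus DMSO.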

[13] = read-out: Alkaline Phosphatase, Placental (ALPP) gene, ALPP (gene 250); test: LTEA_HepaRG_ALPP: Life Technologies and Expression Analysis (LTEA) Assay for Alkaline Phosphatase, Placental (ALPP) gene using HepaRG (AID 2283468); settings: mRNA level, 48 h; actives raise or lower the signal
How it was run: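 qRT-PCR readout of ALPP mRNA (Fluidigm TaqMan), normalized to ACTB/GAPDH/POLR2A, after 48 h chemical exposure of HepaRG cells; 8-point half-log series, top 100 uM, 0.5% DMSO vehicle. Bidirectional curve fit versus DMSO baseline.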

[14] = read-out: Bcl-2 (BAD) gene, BAD (gene 572); test: LTEA_HepaRG_BAD: Life Technologies and Expression Analysis (LTEA) Assay for Bcl-2 (BAD) gene using HepaRG (AID 2283469); settings: mRNA level, 48 h; actives raise or lower the signal
How it was run: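 Differentiated HepaRG cells were exposed in duplicate in 0.5% DMSO for 48 h to eight-point half-log concentrations up to 100 uM. BAD mRNA was measured by Fluidigm TaqMan qRT-PCR, normalized to ACTB, GAPDH and POLR2A, and fitted bidirectionally against DMSO.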

[15] = read-out: Bcl-2 (BAX) gene, BAX (gene 581); test: LTEA_HepaRG_BAX: Life Technologies and Expression Analysis (LTEA) Assay for Bcl-2 (BAX) gene using HepaRG (AID 2283470); settings: mRNA level, 48 h; actives raise or lower the signal
How it was run: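 Differentiated HepaRG cells exposed 48 h in serum-free induction medium, eight half-log concentrations from 100 uM, in duplicate, 0.5% DMSO vehicle. BAX mRNA by TaqMan qRT-PCR, normalised to ACTB, GAPDH and POLR2A.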

[16] = read-out: adenosine kinase (ADK) gene, ADK (gene 132); test: LTEA_HepaRG_ADK: Life Technologies and Expression Analysis (LTEA) Assay for adenosine kinase (ADK) gene using HepaRG (AID 2283471); settings: mRNA level, 48 h; actives raise or lower the signal
How it was run: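 HepaRG (human liver), 48 h chemical exposure, 8-pt half-log series, top 100 uM, 0.5% DMSO vehicle. Readout: ADK mRNA by qRT-PCR vs housekeeping genes; bidirectional curve fit relative to DMSO baseline.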

[17] = read-out: Alpha-fetoprotein (AFP) gene, AFP (gene 174); test: LTEA_HepaRG_AFP: Life Technologies and Expression Analysis (LTEA) Assay for Alpha-fetoprotein (AFP) gene using HepaRG (AID 2283472); settings: mRNA level, 48 h; actives raise or lower the signal
How it was run: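 Differentiated human HepaRG cells exposed 48 h in serum-free induction medium, 8-point half-log series from 100 uM in 0.5% DMSO, duplicate. AFP mRNA by qRT-PCR, normalized to ACTB, GAPDH, POLR2A; bidirectional fit vs DMSO.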

BCL2L11 (gene 10018) = test: LTEA_HepaRG_BCL2L11: Life Technologies and Expression Analysis (LTEA) Assay for Bcl-2 (BCL2L11) gene using HepaRG (AID 2283473); settings: mRNA level, 48 h; actives raise or lower the signal
How it was run: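 HepaRG, 48 h exposure, 8-pt half-log series from 100 uM in 0.5% DMSO, duplicates; qRT-PCR (Fluidigm TaqMan) for BCL2L11, housekeeping-normalized; bidirectional curve fit relative to DMSO baseline.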

[18] = read-out: Apolipoprotein A-V (APOA5) gene, APOA5 (gene 116519); test: LTEA_HepaRG_APOA5: Life Technologies and Expression Analysis (LTEA) Assay for Apolipoprotein A-V (APOA5) gene using HepaRG (AID 2283474); settings: mRNA level, 48 h; actives raise or lower the signal
How it was run: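 HepaRG, 48 h chemical exposure in serum-free induction medium, 8-pt half-log series (top 100 uM), 0.5% DMSO vehicle, duplicates. Readout: APOA5 mRNA by qRT-PCR, housekeeping-normalized; bidirectional fit vs DMSO baseline.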

[19] = CEETOX_H295R_TESTO: CeeTox H295R High-throughput Steroidogenesis Assay for Testosterone (TESTO) (AID 2283457); settings: actives raise or lower the signal
How it was run: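 Readout: testosterone quantified by HPLC-MS/MS (C18, ESI positive) after MTBE liquid-liquid extraction of culture medium. Cells were H295R, 48 h chemical exposure per OECD 456 with modifications. Gain or loss of signal fitted relative to DMSO.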

Measured: AC50

Broad substrate specificity ATP-binding cassette transporter ABCG2 (Homo sapiens), sequence (Q9UNQ0 whole entry, looked up): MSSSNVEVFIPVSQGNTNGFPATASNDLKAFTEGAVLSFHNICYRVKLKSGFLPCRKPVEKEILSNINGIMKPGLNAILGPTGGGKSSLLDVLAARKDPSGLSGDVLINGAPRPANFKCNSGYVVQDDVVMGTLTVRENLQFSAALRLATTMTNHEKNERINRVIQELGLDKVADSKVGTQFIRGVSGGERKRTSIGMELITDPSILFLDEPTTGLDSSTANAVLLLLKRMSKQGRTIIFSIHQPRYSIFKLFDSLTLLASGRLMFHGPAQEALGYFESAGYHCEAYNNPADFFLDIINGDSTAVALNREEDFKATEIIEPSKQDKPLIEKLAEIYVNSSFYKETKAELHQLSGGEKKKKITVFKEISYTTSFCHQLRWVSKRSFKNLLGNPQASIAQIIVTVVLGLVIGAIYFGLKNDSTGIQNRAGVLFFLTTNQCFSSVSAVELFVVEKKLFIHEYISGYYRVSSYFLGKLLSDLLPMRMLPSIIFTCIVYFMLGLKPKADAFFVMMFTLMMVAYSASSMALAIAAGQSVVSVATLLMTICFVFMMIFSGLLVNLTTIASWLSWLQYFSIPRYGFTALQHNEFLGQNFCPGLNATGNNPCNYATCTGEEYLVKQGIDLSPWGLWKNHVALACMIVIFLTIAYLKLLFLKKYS

CC(C)=CCCC(C)=CC=O
not listed: [19]
inactive: all other assays above

Fc1ccccc1[C@@H](F)COC1CCC(Nc2ncnc3[nH]ncc23)CC1 (stereo not given in full)
inactive: [1] | [19] | [3] | [7] | [10] | [11] | [14]
active: [2] 82.1 µM | [5] 50 µM | [6] 81.7 µM | [8] 71.1 µM | [9] 65.4 µM | [13] 23.1 µM | [15] 50 µM | [16] 50 µM | [17] 27.2 µM | [18] 50 µM

CC[C@H](C)C(=O)O[C@H]1C[C@@H](C)C=C2C=C[C@H](C)[C@H](CC[C@@H]3C[C@@H](O)CC(=O)O3)[C@H]21
active: [5] 12.7 µM | [8] 50 µM | [11] 14.8 µM | [18] 9.92 µM
not listed: [4] | [12] | [19]
inactive: all other assays above

CC(C)CCO
not listed: [4] | [12] | [14] | [19]
inactive: all other assays above

CCOCCOCCOCCO
not listed: [4] | [14] | [19]
inactive: all other assays above

CCCCCCc1ccc(O)cc1O
not listed: [4] | [14] | [19]
inactive: all other assays above

CC(C)=CCC/C(C)=C/CO
not listed: [4] | [14] | BCL2L11 (gene 10018) | [19]
inactive: all other assays above

C1N2CN3CN1CN(C2)C3
not listed: [4] | [12] | [14] | [19]
inactive: all other assays above

CCOC(=O)CC(CC(=O)OCC)(OC(C)=O)C(=O)OCC
not listed: [4] | [12] | [19]
inactive: all other assays above

CC(C)(O)c1coc(S(=O)(=O)NC(=O)Nc2c3c(cc4c2CCC4)CCC3)c1
active: [8] 50 µM
not listed: [4] | [12] | BCL2L11 (gene 10018) | [19]
inactive: all other assays above

Cc1ccc(C)c(O)c1
not listed: [4] | [12] | [19]
inactive: all other assays above

Nc1cccc(N)c1
not listed: [4] | [14] | [19]
inactive: all other assays above

COc1ccc(/C=C/S(=O)(=O)NC(=O)c2ccc(C)cc2Cl)cc1
active: [8] 79.3 µM
not listed: [4] | [14] | BCL2L11 (gene 10018) | [19]
inactive: all other assays above

C=CC(=C)CCC=C(C)C
not listed: [4] | [14] | [19]
inactive: all other assays above

Reference: PubChem BioAssay (EPA / NIEHS)
